The record followed here is PubChem BioAssay AID589 (National Center for Advancing Translational Sciences (NCATS), 2007).

About 6,200 (11%) of roughly 59,000 compounds were called active. About 9% were inconclusive and are not listed. The sample holds actives, similar compounds and a random draw of the others, so the mix is not that of the screen. Cut-off read from the data, not from the text of the source: active = max dye-equivalent concentration above about 10 nM; inconclusive = mostly about 1.1 nM to 9.6 nM; inactive = weaker than that.

This experiment in a line: qHTS Assay for Spectroscopic Profiling in 4-MU Spectral Region. The conditions noted are these: compound autofluorescence, 340/450 nm, 4-MU equivalents; stronger effect = higher value. Put shortly:
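Intrinsic fluorescence at 340/450 nm (ex/em) was read after 15 min at room temperature in pH 8.0, 100 mM Tris. Each compound concentration expressed as 4-MU-equivalent concentration from a six-point 4-MU standard series on each plate.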
With `O=C(c1cc(-c2cccs2)on1)N1CCCCC1`, the max dye-equivalent concentration entry was “inactive”.

With `O=C1CCCC2=C1C(c1cccs1)n1nc(SCc3ccccc3)nc1N2` (stereo unspecified), the max dye-equivalent concentration is 110 nM (active). In the case of `CCCC(=O)Nc1cccc(-c2cn3ccsc3n2)c1`, the max dye-equivalent concentration entry was “inactive”. In the case of `CCCCc1cc(=O)oc2cc(C)cc(OCc3nn[nH]n3)c12`, the max dye-equivalent concentration is 59 nM (active).

Regarding `Cc1ccc(C(C(=O)NCc2ccco2)N(CC2CCCO2)C(=O)Cn2nnc3ccccc32)cc1` (stereo unspecified), the max dye-equivalent concentration entry was “inactive”. Then `CCn1c(CSc2ncccn2)nnc1SCC(=O)N1c2ccccc2CC1C` (stereo unspecified), with “inactive”; and `CCn1c(SCC(=O)Nc2cc(C)ccc2C)nnc1-c1cnccn1`, with “inactive”; and `CCOC(=O)c1cnc(SCC(=O)NCc2ccco2)nc1N`, with “inactive”. Then `c1ccc2c(NCC3CCCO3)nc(-c3ccncc3)nc2c1` (stereo unspecified), with “inactive”; and `O=c1cc(-c2ccccc2)[nH]c2nc(Cl)ccc12`, with 76 nM (active). With `COC(=O)c1ccc(C2C3=C(Nc4nnnn42)c2ccccc2OC3)cc1` (stereo unspecified), the max dye-equivalent concentration is 59 nM (active). Consider `Nc1nc2c(ncn2[C@H]2CC[C@@H](CO)O2)c(=O)n1C(=O)c1ccccc1`, for which the max dye-equivalent concentration result was “inactive”. For `COC(=O)[C@H](CCSC)NC(=O)Nc1ccc(OC)cc1`, the max dye-equivalent concentration entry is “inactive”. Then `CCOC(=O)CCCNC(=O)CN1C(=O)NC(CCc2ccccc2)C1=O` (stereo unspecified), with “inactive”; and `CNC(=O)CSc1nnnn1-c1ccc(C)cc1C`, with “inactive”. Then `O=C(OCC(=O)N1CCN(C(=O)c2ccco2)CC1)c1ccccc1Cc1ccccc1`, with “inactive”; and `CC(C)C1Cc2c(sc3c2c(=O)n(-c2ccccc2)c2nncn32)CO1` (stereo unspecified), with “inactive”. Regarding `Cc1ccc(S(=O)(=O)c2c(N)n(C)c3nc4ccccc4nc23)cc1`, the max dye-equivalent concentration is 2500 nM (active). The same measure for `Cc1cc(C)nc(NC(=O)C(C)N2C(=O)c3ccccc3C2=O)n1` (stereo unspecified): “inactive”; for `COC(=O)c1[nH]c2ccccc2c1NS(=O)(=O)c1ccc(OC)cc1OC`: “inactive”.

As to `Cc1ccc(S(=O)(=O)Cn2nnnc2CN2CCN(Cc3ccc4c(c3)OCO4)CC2)cc1`, the max dye-equivalent concentration entry is “inactive”. The same measure for `CCOC(=O)CC1=CC(=O)Nc2ccccc2N1`: “inactive”. Then `CCOC(=O)c1ccc(COC(=O)c2cc(=O)[nH]c3ccccc23)o1`, with 33 nM (active); and `O=C(/C=N/O)Nc1ccccc1`, with “inactive”. On to `Cc1ccc(-n2nc3cc(Cl)c(NC(=O)c4ccco4)cc3n2)cc1`, for which the max dye-equivalent concentration was 54 nM (active).

On to `O=C(Nc1cccc(-c2nnc(-c3ccccc3)o2)c1)C1CCCO1` (stereo unspecified), for which the max dye-equivalent concentration entry was “inactive”. The same measure for `CC1CCCCN1CC(=O)NCc1ccc2c(c1)OCO2` (stereo unspecified): 51 nM (active); for `N#CCSc1nc2ccccc2c(=O)n1-c1ccccc1`: “inactive”; for `Cc1nn(CC(=O)Nc2ccc3c(c2)nc(CN2CCCCC2)n3C)c(=O)c2ccccc12`: “inactive”. Turning to `COCc1nnc(NC(=O)CS(=O)(=O)Cc2ccccc2)s1`, the max dye-equivalent concentration result was “inactive”.

As to `O=C1CN(C(=O)COC(=O)C2CC(=O)N(Cc3ccco3)C2)c2ccccc2N1` (stereo unspecified), the max dye-equivalent concentration entry is “inactive”.

`Cc1ccc(NC(=O)CS(=O)CC(=O)N(c2ccccc2)C(C)C(=O)NC2CCCC2)cc1` (stereo unspecified): the max dye-equivalent concentration result was “inactive”. Take `Cc1ccc(S(=O)(=O)NCc2nc3ccccc3c(=O)n2N)cc1`: the max dye-equivalent concentration result is “inactive”. As to `CCN(CC)CCCN1C(=O)C(=O)/C(=C(/O)c2c(C)nc3ccccn23)C1c1ccc(C)o1` (stereo unspecified), the max dye-equivalent concentration result is “inactive”. Then `COC(=O)C1=C(C)OC(N)=C(C#N)C1c1cc(OC)ccc1OC` (stereo unspecified), with “inactive”; and `O=S(=O)(O)c1ccc(O)c2ncccc12.O=S(=O)(O)c1ccc(O)c2ncccc12.[Zn]`, with “inactive”.

In the case of `CCn1c(SCC(=O)NCC2CCCO2)nc2cc(S(=O)(=O)N3CCCCC3)ccc21` (stereo unspecified), the max dye-equivalent concentration entry is “inactive”.

Turning to `CN(Cc1ccccc1)c1nc2c(c(=O)[nH]c(=O)n2C)n1CCSc1nc2ccccc2[nH]1`, the max dye-equivalent concentration result is “inactive”. `CC(=O)c1cc(C#N)c(SCC(=O)C(C)(C)C)nc1C`: the max dye-equivalent concentration result was “inactive”.

Regarding `C=CCn1c(COc2ccccc2C)nnc1SCC(=O)O`, the max dye-equivalent concentration entry is “inactive”. The same measure for `COc1ccc2[nH]c3ccc(OC)cc3c2c1`: 200 nM (active). Then `O=C(c1c(Cl)nc2sccn12)N1CCCc2ccccc21`, with “inactive”; and `O=C(CCS(=O)(=O)Cc1ccccc1F)NCCCN1CCCCC1`, with “inactive”; and `COc1ccc(NC(C)=O)cc1NC(=O)CN1CCN(C2c3ccccc3-c3ccccc32)CC1`, with “inactive”. The same measure for `Cc1cc2c(=O)n(C)c(SCC(=O)c3cc4ccccc4o3)nc2s1`: “inactive”; for `Cc1ccc2nc(-c3ccc(SCC(=O)Nc4cc(C)on4)nc3)[nH]c2c1`: 33 nM (active).

Regarding `CC(=O)NC1=NC(=O)CS1`, the max dye-equivalent concentration result was “inactive”. With `Cn1c(=O)c2c(nc(N3CCCCCC3)n2CC(=O)c2ccc(Br)cc2)n(C)c1=O`, the max dye-equivalent concentration entry is “inactive”. For the compound `O=C(CCN1C(=O)c2ccncc2C1=O)Nc1ccc2c(c1)OCCO2`, the max dye-equivalent concentration entry is “inactive”.

Regarding `C[N+](C)(CCCCCC[N+](C)(C)CCCN1C(=O)c2cccc3cccc(c23)C1=O)CCCN1C(=O)c2cccc3cccc(c23)C1=O`, the max dye-equivalent concentration is 260 nM (active). Then `CCOC(=O)C1CCN(Cc2coc3ccc(Cl)cc3c2=O)CC1`, with “inactive”.
